# Data published in PubChem BioAssay (NCATS).
# Records with an inconclusive call do not appear. Activity calls are given as the source filed them. Unless noted, the call rests on the fitted dose curve; in most records, active means well fitted curve in the direction sought with a large enough effect; inconclusive means small, poorly fitted or top-dose-only effect, or another doubt; inactive means no such curve, though single readings can be large; an effect the other way counts as inactive or inconclusive.
# Assays:
# [1] = target: Cytochrome P450 3A4 (Homo sapiens) (UniProt P08684); assay: qHTS Assay for Activators of Cytochrome P450 3A4 (AID 885); further: nearly all actives have a fitted effect of over 65% in size
# Summary of the method: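 Luminescent readout of luciferin formed from 25 uM Luciferin-PPXE (KM level) by 20 nM CYP3A4 in 200 mM KPO4, with 60 min NADPH-driven reaction at room temperature after 10 min compound exposure. Ketoconazole (57 uM) defined 100% inhibition.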
# [2] = qHTS Assay for Lipid Storage Modulators (AID 1519; calls by dose curve); settings: Drosophila S3 cells, BODIPY lipid droplet/cell ratio, laser cytometry, cells loaded with oleic acid
# Summary of the method: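 Cells seeded at 5,000 per well were treated with compounds over a concentration series and loaded with oleic acid (400 uM, as added). Lipid droplet fluorescence (488 nm excitation, 500-530 nm channel) was read by laser-scanning cytometry and normalized to 20 uM Triacsin C.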
# [3] = target: ATP-dependent 6-phosphofructokinase (Trypanosoma brucei brucei) (UniProt O15648); assay: qHTS Assay to Find Inhibitors of T. brucei phosphofructokinase: hit validation (AID 492961);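 further: luminescence reports ADP formed as PFK phosphorylates fructose-6-phosphate with ATP; on the % scale 0 is the no-effect control and ±100 the full control effect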
# Summary of the method: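 ADP-Glo luminescence read-out of ADP formed by 1.25 nM PFK from 0.1 mM ATP and 0.5 mM F6P (TEA pH 8.0, 45 min, RT). Compounds titrated; activity normalized to no-enzyme and full-enzyme controls.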
# [4] = target: Luciferin 4-monooxygenase (Photinus pyralis) (UniProt P08659); assay: Biochemical firefly luciferase enzyme assay for NPC (AID 624030);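 further: purified P. pyralis luciferase at 10 nM with luciferin and ATP substrate; 0% = DMSO and -100% = full luciferase inhibition by PTC124 control; nearly all actives have a fitted effect of over 70% in size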
# Summary of the method: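 Direct inhibition of firefly luciferase enzyme (10 nM final, 50 mM Tris Acetate) assessed by luminescence within 5 minutes. Percent activity scaled between DMSO and PTC124 positive control, with concentration-effect curves classified by fit quality and response.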
# [5] = S16 Schwann cell viability assay (CellTiter-Glo assay) (AID 624031);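 further: native untransfected S16 rat Schwann cells; cellular ATP luminescence as a viability measure; plate controls were DMSO-treated cells for no effect and cell-free wells for full effect; nearly all actives have a fitted effect of over 70% in size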
# Summary of the method: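 Rat S16 Schwann cells without reporter constructs received compound or DMSO for 24 h at 37 °C under 5% CO2. Cellular ATP was then quantified by CellTiter-Glo luminescence, with vehicle wells defined as 0% activity and cell-free wells as reference.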
# [6] = S16 Schwann cell PMP22 intronic element firefly luciferase assay (AID 624032); further: nearly all actives have a fitted effect of over 30% in size; further: potency means the concentration at half of the fitted maximal effect;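 on activity change, negative = inhibition: plate controls were DMSO for no effect and PTC124 positive control mean for full effect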
# Summary of the method: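 Luciferase reporter of PMP22 intronic-element expression in stably transfected S16 rat Schwann cells, read by ONE-Glo luminescence after 24 h compound exposure at 37 C. Activity scaled between DMSO (0%) and positive-control PTC124; concentration-effect curves quality-classified.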
# [7] = qHTS profiling for inhibitors of Plasmodium falciparum proliferation (AID 504749); further: nearly all actives have a fitted effect of over 60% in size; further: potency means the concentration at half of the fitted maximal effect;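 on activity, negative = inhibition: 0% = DMSO vehicle and full inhibition = artemisinin control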; settings: P. falciparum in erythrocytes, SYBR Green DNA, 72 h
# Summary of the method: (§1)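 In a 72 h erythrocytic culture (37 C, humidified, 5% CO2) at 2.5% hematocrit and 0.3% starting parasitemia, compounds were tested; SYBR Green I in detergent lysis buffer stained parasite DNA overnight.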
# [8] = system: 3D7; assay: as above; settings: P. falciparum in erythrocytes, SYBR Green DNA, 72 h; series mostly up to 28.7 µM
# Summary of the method: as §1
# [9] = system: CP262; assay: as above; settings: P. falciparum in erythrocytes, SYBR Green DNA, 72 h; series mostly up to 28.7 µM
# Summary of the method: as §1
# [10] = system: ECU; assay: as above; settings: P. falciparum in erythrocytes, SYBR Green DNA, 72 h; series mostly up to 28.7 µM
# Summary of the method: as §1
# [11] = system: HB3; assay: as above; settings: P. falciparum in erythrocytes, SYBR Green DNA, 72 h; series mostly up to 28.7 µM
# Summary of the method: as §1
# [12] = target: Ubiquitin carboxyl-terminal hydrolase 1 (Homo sapiens) (UniProt O94782); assay: Inhibitors of USP1/UAF1: Pilot qHTS (AID 504865);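 further: rhodamine fluorescence freed from ubiquitin-rhodamine substrate followed over time; top concentration of the series differs between compounds; on the % scale 0 is the no-effect control and ±100 the full control effect; nearly all actives have a fitted effect of over 35% in size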
# Summary of the method: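 Kinetic fluorescence assay: 1nM USP1/UAF1, 15 min compound preincubation, then 150nM Ub-Rho; 480/540 nm.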
# [13] = target: Cytochrome P450 1A2 (Homo sapiens) (UniProt P05177); assay: p450-cyp1a2 (AID 410; calls by dose curve;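 further: -100% = full effect of reference inhibitor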)
# Summary of the method: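 20nM CYP1A2, 100uM Luciferin-ME (=Km), 100mM KPO4; cpd 10 min RT; +NADPH regen, 60 min RT; stop/detect 20 min; luminescence. Normalized to furafylline 57 uM = full inhibition.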
# [14] = target: Glucocorticoid receptor (Homo sapiens) (UniProt P04150); assay: GR-GFP Redistribution (AID 450;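 active means compounds whose dose series gives a full or clear partial fitted curve of increased nuclear translocation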; further: potency means the concentration at half of the fitted maximal effect); settings: U2OS GR-GFP nuclear translocation, laser cytometry, 2 h
# [15] = target: Mitogen-activated protein kinase 10 (Mus musculus) (UniProt Q61831); assay: JNK3 AlphaScreen Assay (AID 530; active means well fitted curve in either direction with a large enough effect, not every such curve was filed as active;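 further: kinase came from lysate of stimulated human HepG2 cells; signal reports phosphorylation of biotinylated GST-cJun 1-79 at Ser73 with 10 µM ATP; on the % scale 0 is the no-effect control and ±100 the full control effect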)
# Summary of the method: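 Kinase buffer: 20 mM Tris-HCl pH 7.6, 10 mM MgCl2, 1 mM DTT, 0.1 mM Na3VO4, 0.01% Tween-20; ATP 10 uM. Substrate biotin-GST-cJun(1-79), enzyme from activated HepG2 lysates. Detection by Ser73 phospho-antibody AlphaScreen.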
# [16] = NFAT Signaling Pathway (AID 444; active means well fitted curve in either direction with a large enough effect, not every such curve was filed as active;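 further: carbachol stimulus at about its EC50 of 1 µM final; on the % scale 0 is the no-effect control and ±100 the full control effect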); settings: Jurkat NFAT-bla M1, carbachol, beta-lactamase ratio, 5 h; at 17.2 µM (top of the series)
# Summary of the method: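 Read-out: CCF4 FRET ratio (460 nm/530 nm) after 1 h RT dye loading, used for %activity and AC50 from titration series. Cells: Jurkat NFAT-β-lactamase/M1 line, treated with compound plus 1 uM carbachol for 5 h, 37 °C.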
# [17] = Stat Signaling Pathway (AID 446; active means well fitted curve in either direction with a large enough effect, not every such curve was filed as active;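 further: ME-180 cervical cancer cells given 40 pM IL-6 alongside compound; SIE-controlled beta-lactamase reporter measured as 460/530 nm FRET emission ratio; on the % scale 0 is the no-effect control and ±100 the full control effect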)
# Summary of the method: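 FRET read-out (405 nm excitation, 460/530 nm emission) of a beta-lactamase reporter under a STAT-inducible element in ME-180 cervical carcinoma cells. Cells with compound receive 40 pM IL-6 for 5 h. Values are normalised to AC90 stimulation and AC90 JAK-inhibitor controls.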
# [18] = target: Glucocorticoid receptor (Homo sapiens) (UniProt P04150); assay: GR-EFC Redistribution (AID 451; calls by dose curve; further: potency means the concentration at half of the fitted maximal effect); settings: CHO-K1 GR-EFC translocation, beta-gal luminescence, 2 h
# Summary of the method: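 Translocation of GR-ED fusion to nuclear EA restores b-gal, read by luminescence after 1 h room-temperature detection. Engineered CHO-K1 biosensor cells, 1,000/well, exposed 2 h at 37 C to titrations up to 46 uM final.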
# [19] = measured here: cell count channel max response
# [20] = measured here: lipid channel max response
# [21] = at 28.7 µM (top of the series), parasite line A
# [22] = at 28.7 µM (top of the series), parasite line B
# Sequence of ATP-dependent 6-phosphofructokinase (Trypanosoma brucei brucei) (O15648 whole entry, looked up): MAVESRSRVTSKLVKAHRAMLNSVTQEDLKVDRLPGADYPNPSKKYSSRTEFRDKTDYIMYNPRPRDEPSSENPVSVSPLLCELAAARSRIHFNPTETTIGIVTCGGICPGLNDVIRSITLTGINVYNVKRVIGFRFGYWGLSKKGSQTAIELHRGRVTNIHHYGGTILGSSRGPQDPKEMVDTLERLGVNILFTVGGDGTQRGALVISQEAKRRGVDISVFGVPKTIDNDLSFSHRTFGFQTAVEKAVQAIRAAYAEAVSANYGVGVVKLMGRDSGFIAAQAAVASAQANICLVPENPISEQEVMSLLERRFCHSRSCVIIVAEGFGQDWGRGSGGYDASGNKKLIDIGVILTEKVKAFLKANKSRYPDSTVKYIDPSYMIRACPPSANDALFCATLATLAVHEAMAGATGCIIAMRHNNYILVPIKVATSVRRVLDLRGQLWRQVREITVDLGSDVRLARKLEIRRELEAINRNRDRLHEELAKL
# Sequence of Glucocorticoid receptor (Homo sapiens) (P04150 whole entry, looked up, the tested form may be a part): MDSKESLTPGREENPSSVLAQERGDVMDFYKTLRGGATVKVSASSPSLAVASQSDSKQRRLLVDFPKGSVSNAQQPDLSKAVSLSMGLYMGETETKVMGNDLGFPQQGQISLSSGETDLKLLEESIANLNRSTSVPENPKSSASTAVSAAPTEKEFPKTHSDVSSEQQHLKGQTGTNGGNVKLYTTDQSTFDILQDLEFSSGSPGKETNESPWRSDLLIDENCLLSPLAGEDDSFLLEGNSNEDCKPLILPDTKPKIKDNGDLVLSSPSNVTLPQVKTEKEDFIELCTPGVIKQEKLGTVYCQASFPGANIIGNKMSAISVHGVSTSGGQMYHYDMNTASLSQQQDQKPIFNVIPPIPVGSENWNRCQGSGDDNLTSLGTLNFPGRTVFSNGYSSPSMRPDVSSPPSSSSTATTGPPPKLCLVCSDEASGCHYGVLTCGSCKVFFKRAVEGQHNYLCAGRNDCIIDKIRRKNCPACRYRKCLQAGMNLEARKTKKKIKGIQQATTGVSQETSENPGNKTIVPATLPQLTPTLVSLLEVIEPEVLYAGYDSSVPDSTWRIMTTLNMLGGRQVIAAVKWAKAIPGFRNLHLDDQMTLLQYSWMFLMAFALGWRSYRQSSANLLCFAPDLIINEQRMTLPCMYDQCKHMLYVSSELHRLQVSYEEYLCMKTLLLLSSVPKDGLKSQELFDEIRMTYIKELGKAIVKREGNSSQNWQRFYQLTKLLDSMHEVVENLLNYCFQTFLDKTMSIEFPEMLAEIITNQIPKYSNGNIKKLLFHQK
# Sequence of Luciferin 4-monooxygenase (Photinus pyralis) (P08659 whole entry, looked up): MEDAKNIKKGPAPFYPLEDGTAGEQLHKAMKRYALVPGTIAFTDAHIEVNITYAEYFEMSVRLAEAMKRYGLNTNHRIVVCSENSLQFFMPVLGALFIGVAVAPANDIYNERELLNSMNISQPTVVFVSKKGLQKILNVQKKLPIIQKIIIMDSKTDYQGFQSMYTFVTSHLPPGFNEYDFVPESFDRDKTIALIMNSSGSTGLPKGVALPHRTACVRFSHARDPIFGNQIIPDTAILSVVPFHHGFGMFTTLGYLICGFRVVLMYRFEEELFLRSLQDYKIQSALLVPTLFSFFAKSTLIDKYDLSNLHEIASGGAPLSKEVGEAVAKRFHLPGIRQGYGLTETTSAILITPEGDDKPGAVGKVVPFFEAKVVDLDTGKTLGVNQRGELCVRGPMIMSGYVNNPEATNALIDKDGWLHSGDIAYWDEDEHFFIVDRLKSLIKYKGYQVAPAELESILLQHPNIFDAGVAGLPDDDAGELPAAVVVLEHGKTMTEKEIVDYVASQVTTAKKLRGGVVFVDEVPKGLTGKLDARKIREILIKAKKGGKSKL
# Sequence of Ubiquitin carboxyl-terminal hydrolase 1 (Homo sapiens) (O94782 whole entry, looked up): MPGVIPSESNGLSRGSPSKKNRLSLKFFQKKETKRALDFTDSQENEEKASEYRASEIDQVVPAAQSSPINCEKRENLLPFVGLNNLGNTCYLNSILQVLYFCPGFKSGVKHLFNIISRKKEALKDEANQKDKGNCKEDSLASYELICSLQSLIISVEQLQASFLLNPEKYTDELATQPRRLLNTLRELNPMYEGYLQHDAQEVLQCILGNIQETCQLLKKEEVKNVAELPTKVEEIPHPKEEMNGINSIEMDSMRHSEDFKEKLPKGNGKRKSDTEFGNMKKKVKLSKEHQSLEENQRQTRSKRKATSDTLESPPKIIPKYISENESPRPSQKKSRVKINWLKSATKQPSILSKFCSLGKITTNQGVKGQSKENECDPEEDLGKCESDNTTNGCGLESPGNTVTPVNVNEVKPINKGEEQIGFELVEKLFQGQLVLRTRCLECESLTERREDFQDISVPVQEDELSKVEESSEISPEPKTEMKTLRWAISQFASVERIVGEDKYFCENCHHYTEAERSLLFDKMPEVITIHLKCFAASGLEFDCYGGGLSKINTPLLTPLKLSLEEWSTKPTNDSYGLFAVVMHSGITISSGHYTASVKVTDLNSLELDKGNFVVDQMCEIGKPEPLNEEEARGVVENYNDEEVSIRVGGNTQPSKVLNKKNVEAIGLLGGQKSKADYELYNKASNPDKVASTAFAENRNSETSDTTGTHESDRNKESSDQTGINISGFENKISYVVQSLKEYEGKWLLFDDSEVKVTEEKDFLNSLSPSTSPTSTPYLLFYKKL
# Sequence of Cytochrome P450 3A4 (Homo sapiens) (P08684 whole entry, looked up): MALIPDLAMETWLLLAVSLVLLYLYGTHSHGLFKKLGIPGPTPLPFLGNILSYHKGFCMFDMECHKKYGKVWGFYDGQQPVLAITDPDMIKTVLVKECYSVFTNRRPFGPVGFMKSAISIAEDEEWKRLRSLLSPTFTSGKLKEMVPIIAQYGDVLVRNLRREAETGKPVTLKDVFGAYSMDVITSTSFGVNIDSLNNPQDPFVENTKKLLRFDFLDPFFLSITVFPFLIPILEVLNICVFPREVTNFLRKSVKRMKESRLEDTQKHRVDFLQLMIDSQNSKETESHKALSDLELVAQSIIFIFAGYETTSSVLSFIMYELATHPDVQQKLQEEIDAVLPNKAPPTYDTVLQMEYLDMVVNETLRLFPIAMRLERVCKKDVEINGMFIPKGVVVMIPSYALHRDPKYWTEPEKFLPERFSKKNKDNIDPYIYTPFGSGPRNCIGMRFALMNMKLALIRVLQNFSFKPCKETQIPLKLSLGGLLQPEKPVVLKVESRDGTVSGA
# Sequence of Cytochrome P450 1A2 (Homo sapiens) (P05177 whole entry, looked up): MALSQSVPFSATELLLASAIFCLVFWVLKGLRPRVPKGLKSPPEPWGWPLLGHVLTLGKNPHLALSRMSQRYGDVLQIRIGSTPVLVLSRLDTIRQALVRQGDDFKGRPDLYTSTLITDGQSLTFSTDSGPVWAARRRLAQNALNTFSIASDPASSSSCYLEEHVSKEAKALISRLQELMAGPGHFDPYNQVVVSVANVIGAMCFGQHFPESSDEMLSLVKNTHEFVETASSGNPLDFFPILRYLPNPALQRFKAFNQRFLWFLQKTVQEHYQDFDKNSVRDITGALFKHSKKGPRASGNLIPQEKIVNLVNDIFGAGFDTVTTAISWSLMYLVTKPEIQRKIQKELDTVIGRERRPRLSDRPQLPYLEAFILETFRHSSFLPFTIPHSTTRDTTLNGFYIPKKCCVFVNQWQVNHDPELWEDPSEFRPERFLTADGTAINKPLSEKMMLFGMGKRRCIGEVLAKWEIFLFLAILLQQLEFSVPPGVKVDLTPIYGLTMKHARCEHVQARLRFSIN
smiles,measurement,setting,value
C=CC1CN2CCC1CC2C(OC(=O)OCC)c1ccnc2ccc(OC)cc12 (stereo unspecified),Potency,[1],inactive
same,"activity change, negative = inhibition",[2]; at 57.5 µM (top of the series),5.87% (inactive)
same,max response,[2]; [19],0.936%
same,max response,[2]; [20],9.58%
same,Potency,[3],inactive
same,Potency,[4],inactive
same,Potency,[5],inactive
same,Potency,[6],inactive
same,Potency,[7]; parasite line A,1.58 µM (active)
same,Potency,[7]; parasite line B,2.24 µM (active)
same,Potency,[8],2.51 µM (active)
same,Potency,[9],6.01 µM (active)
same,Potency,[10],3.98 µM (active)
same,Potency,[11],6.31 µM (active)
COc1cc2c(cc1OC)[C@@]13CCN4CC5=CCOC6CC(=O)N2C1[C@H]6[C@@H]5C[C@@H]43 (stereo partly specified),"activity change, negative = inhibition",[2]; at 57.5 µM (top of the series),14% (inactive)
same,max response,[2]; [19],9.29%
same,max response,[2]; [20],26.2%
same,Potency,[3],inactive
same,Potency,[12],inactive
same,Potency,[4],inactive
same,Potency,[5],inactive
same,Potency,[6],inactive
same,"activity, negative = inhibition",[7]; [21],-1.63% (inactive)
same,"activity, negative = inhibition",[7]; [22],1.63% (inactive)
same,Potency,[8],inactive
same,Potency,[9],inactive
same,Potency,[10],inactive
same,Potency,[11],inactive
CC(=O)O[C@H]1C[C@@H](O[C@@H]2[C@H](C)O[C@H](O[C@@H]3[C@H](C)O[C@H](O[C@@H]4CC[C@@]5(C)[C@@H](CC[C@]6(C)[C@]5(C)C[C@H](O)[C@]5(C)[C@@H](C7=CC(=O)OC7)CC[C@@]56O)C4)C[C@@H]3O)C[C@@H]2O)O[C@@H](C)[C@H]1O[C@H]1O[C@@H](CO)[C@@H](O)[C@@H](O)[C@@H]1O,Potency,[13],inactive
same,Potency,[14],> 20.6 µM (inactive)
same,outcome,[15],inactive
same,"activity change, negative = inhibition",[2]; at 25.7 µM (top of the series),-1.77% (inactive)
same,max response,[2]; [19],-6.91%
same,max response,[2]; [20],-8.38%
same,Potency,[12],inactive
O=C1C=C2C=CC3C[C@@]2(O1)C1CCCCN31 (stereo partly specified),Potency,[1],inactive
same,"activity change, negative = inhibition",[2]; at 57.5 µM (top of the series),4.29% (inactive)
same,max response,[2]; [19],5.82%
same,max response,[2]; [20],10.8%
same,Potency,[3],inactive
same,Potency,[12],inactive
same,Potency,[4],inactive
same,Potency,[5],inactive
same,Potency,[6],0.51 µM (active)
same,Potency,[7]; parasite line A,11.2 µM (active)
same,Potency,[7]; parasite line B,8.91 µM (active)
same,Potency,[8],12.6 µM (active)
same,Potency,[9],13.5 µM (active)
same,Potency,[10],11.2 µM (active)
same,Potency,[11],11.2 µM (active)
CNC(C)[C@@H](O)c1ccccc1 (stereo partly specified),"activity change, negative = inhibition",[2]; at 57.5 µM (top of the series),-6.91% (inactive)
same,max response,[2]; [19],19.3%
same,max response,[2]; [20],12.8%
same,Potency,[3],inactive
same,Potency,[4],inactive
same,Potency,[5],inactive
same,Potency,[6],inactive
same,"activity, negative = inhibition",[7]; [21],-2.9% (inactive)
same,"activity, negative = inhibition",[7]; [22],-5.29% (inactive)
same,Potency,[8],inactive
same,Potency,[9],inactive
same,Potency,[10],inactive
same,Potency,[11],inactive
CC[C@@H]1CN2CC[C@@H]1C[C@H]2[C@H](O)c1ccnc2ccc(OC)cc12,"activity change, negative = inhibition",[2]; at 57.5 µM (top of the series),-1.21% (inactive)
same,max response,[2]; [19],1.88%
same,max response,[2]; [20],1.41%
same,Potency,[12],inactive
Clc1ccc([C@@H](OCCN2CCCCC2)c2ccccc2)cc1,"activity change, negative = inhibition",[16],-74.4% (active)
same,outcome,[17],inactive
same,Potency,[14],> 20.6 µM (inactive)
same,Potency,[18],> 20.6 µM (inactive)
same,"activity change, negative = inhibition",[2]; at 25.7 µM (top of the series),-2.71% (inactive)
same,max response,[2]; [19],-5.28%
same,max response,[2]; [20],-7.74%
same,Potency,[3],inactive
same,Potency,[4],inactive
same,Potency,[6],inactive
same,"activity, negative = inhibition","[7]; at 12.8 µM (top of the series), parasite line A",-2.83% (inactive)
same,"activity, negative = inhibition","[7]; at 12.8 µM (top of the series), parasite line B",-13.1% (inactive)
same,Potency,[8],inactive
same,Potency,[9],inactive
same,Potency,[11],7.94 µM (active)
CC1CC[C@@]2(NC1)O[C@@H]1C[C@H]3C4CC=C5C[C@@H](O)CC[C@]5(C)C4CC[C@]3(C)[C@H]1[C@@H]2C (stereo partly specified),"activity change, negative = inhibition",[2]; at 57.5 µM (top of the series),7.46% (inactive)
same,max response,[2]; [19],-0.557%
same,max response,[2]; [20],6.71%
same,Potency,[12],inactive
